PubChem BioAssay AID372 (MTDP, 2006)
Out of some 100,000 compounds screened, about 770 (0.77%) were called active. No stated cut-off is given here; in the data, active means inhibition above about 50%; inactive means the rest. Only a selection was taken, and actives are over-represented in it overall.

Each compound was assayed against Gag-Pol polyprotein (Human immunodeficiency virus type 1 group M subtype B (isolate HXB2)) (UniProt P04585) (assay: RNase H inhibition, HIV 1 Gag Pol polyprotein, FRET biochemical assay, screening (AID 372)). Settings: HIV-1 RT RNase H, FRET RNA/DNA substrate fluorescence; at 10 µM; hits give high values.

Row | SMILES | inhibition
1 | Cc1ccccc1C(=O)Nc1sc2c(c1C(=O)Nc1cccc3ccccc13)CCC2 | 13% (inactive)
2 | O=C1c2cccc3c(Cl)ccc(c23)C(=O)N1O | 15% (inactive)
3 | O=C1c2ccccc2C(=O)c2c(O)c([N+](=O)[O-])cc(O)c21 | 20% (inactive)
4 | O=C1NC(=S)NC(=O)C1=Cc1ccc(-c2ccc(Cl)cc2[N+](=O)[O-])o1 | 42% (inactive)
5 | O=C(Nc1ccc(-c2nc(-c3ccccc3)c3cc(NC(=O)c4cccs4)ccc3n2)cc1)c1cccs1 | 52% (active)
6 | COc1cc(/C=C2/SC(=S)NC2=O)ccc1OC(C)C | 1% (inactive)
7 | Clc1ccccc1OCCCn1ccnc1 | 0% (inactive)
8 | COc1ccc(C(=O)NC(=S)Nc2ccc(-c3nc4ccc(C)cc4o3)cc2)cc1Br | 60% (active)
9 | CCOc1cc(/C=C(\C#N)c2ccc([N+](=O)[O-])cc2)ccc1O | 8% (inactive)
10 | O=C(N/N=C\c1cc(Br)ccc1O)c1cnccn1 | 7% (inactive)
11 | O=C(COc1ccccc1)Nc1ccc(-c2nc3cc(Cl)ccc3o2)cc1 | 23% (inactive)
12 | COc1cccc(OCCn2cc(C=C3C(=O)NC(=O)NC3=O)c3ccccc32)c1 | 12% (inactive)
13 | CC12CN3CC(C)(CN(C1)C3c1c[nH]c3ccccc13)C2=O (centres undefined) | 6% (inactive)
14 | C=CCN(CC=C)CC(O)CN1C(=O)NC(C)(C)C1=O (centres undefined) | 3% (inactive)
15 | O=C(NCc1ccc(Cl)cc1)c1ccco1 | 0% (inactive)
16 | CC1=C(C(=O)OC2CCCCCC2)C(c2ccccc2)NC(=O)N1 (centres undefined) | 14% (inactive)
17 | CS(=O)(=O)N(Cc1ccc(Cl)cc1)c1ccc(C(=O)N2CCOCC2)cc1 | 8% (inactive)
18 | COc1ccc(C(=O)NC(=S)Nc2ccc3ccccc3c2)cc1OC | 17% (inactive)
19 | CCCCc1ccc(/C(C)=N/Nc2cc(-n3cc(C)cn3)ncn2)cc1 | 0% (inactive)
20 | Cc1cc2c(cc1Br)NC(=O)C2=O | 27% (inactive)

Row | SMILES | inhibition
21 | C=CCNc1nc(-c2ccc(Cl)cc2)nc2ccccc12 | 8% (inactive)
22 | COc1ccc(-c2nnc(NC(C)=O)s2)cc1 | 0% (inactive)
23 | N#C/C(=C/c1ccc(Sc2ccccc2)o1)c1nc2ccccc2[nH]1 | 15% (inactive)
24 | Brc1ccc(/C=N/Nc2ncnc3c2cnn3-c2ccccc2)cc1 | 6% (inactive)
25 | Cc1ccc2cc(C)c(NCc3ccccn3)nc2c1 | 6% (inactive)
26 | COc1cccc2c1NC(c1ccc(F)cc1)C1CC=CC21 (centres undefined) | 35% (inactive)
27 | COc1ccc(-c2nc(-c3ccccn3)no2)cc1OC | 10% (inactive)
28 | CCOc1ccccc1NC(=O)CCN1C(=O)/C(=C/c2ccc(C)cc2)SC1=S | 56% (active)
29 | COc1ccc(C(=O)NC(=S)Nc2cc(-c3nc4ccccc4s3)ccc2Cl)cc1 | 50% (active)
30 | Cc1ccc(C)n1-c1ccc(Cl)c(O)c1 | 41% (inactive)
31 | CC(=O)CSc1nc(-c2ccccc2)c(-c2ccccc2)o1 | 50% (active)
32 | Nc1nc(CN2C(=O)c3ccccc3C2=O)cs1 | 2% (inactive)
33 | O=C(N/N=C/c1cc([N+](=O)[O-])ccc1Cl)c1ccc(O)cc1 | 10% (inactive)
34 | Cc1cc(C)c2c(=O)[nH]c(SCC(=O)c3ccc(Br)cc3)nc2n1 | 20% (inactive)
35 | Cc1ccc(/C=C2\C(=O)NC(=S)N(c3ccc(Br)cc3C)C2=O)o1 | 24% (inactive)
36 | COc1ccc(CC(=O)N2CCCc3ccccc32)cc1OC | 5% (inactive)
37 | CS(=O)(=O)N(Cc1ccc(C(=O)Nc2cccc(C(F)(F)F)c2)cc1)c1cccc(Cl)c1 | 0% (inactive)
38 | C(=N/Nc1nc2ccccc2o1)/c1ccc(N2CCOCC2)cc1 | 20% (inactive)
39 | Cc1ccccc1CNS(=O)(=O)c1cccs1 | 0% (inactive)
40 | Cc1cc(=O)oc2cc(OCC(=O)c3ccc(Cl)cc3)ccc12 | 19% (inactive)

Row | SMILES | inhibition
41 | O=C1CS/C(=N/N=C/c2ccc(-c3ccc(Cl)cc3)o2)N1 | 21% (inactive)
42 | O=C(/C=C/c1ccco1)/C=C/c1ccc(-c2ccc(Br)cc2)o1 | 33% (inactive)
43 | CC(=O)NCCc1c(C)n(Cc2ccccc2)c2ccccc12 | 2% (inactive)
44 | Cc1cccc(/C=N/NC(=O)c2ccccc2)c1 | 0% (inactive)
45 | CCOc1cc(/C=C(/C#N)C(=O)Nc2ccc(O)cc2)ccc1OC | 8% (inactive)
46 | O=C(N/N=C\c1ccc([N+](=O)[O-])cc1)c1cccc2cc[nH]c12 | 8% (inactive)
47 | CC(C)c1cc(C(C)C)c(S(=O)(=O)NNC(=O)c2ccncc2)c(C(C)C)c1 | 1% (inactive)
48 | CC(C)(C)N(Cc1ccccc1)C(=O)CCCN1C(=O)/C(=C/c2cccs2)SC1=S | 37% (inactive)
49 | CC1=CC(C)(C)N(C(=O)c2ccccc2)c2ccccc21 | 10% (inactive)
50 | COc1ccc(N(CC(=O)N2CCCCC2)S(=O)(=O)c2ccccc2[N+](=O)[O-])c(OC)c1 | 2% (inactive)
51 | CCCC1=C(C(=O)OCC)C(c2cc(C)c(OC)cc2C)C(C#N)=C(N)O1 (centres undefined) | 2% (inactive)
52 | Cc1c(OCc2c(F)cccc2Cl)ccc2c3c(c(=O)oc12)CCC3 | 0% (inactive)
53 | Cc1cc(C)cc(OCCNC(=O)c2ccccc2C)c1 | 5% (inactive)
54 | O=C1NC(=S)N(c2ccc(Cl)cc2)C(=O)/C1=C\c1ccc(Cl)s1 | 8% (inactive)
55 | CC(C)(C)c1ccc(C(=O)NC2CCCC2)cc1 | 2% (inactive)
56 | CCCC(C)C(=O)Nc1cccc(C)c1C (centres undefined) | 10% (inactive)
57 | CCc1c(C)sc(NC(=O)C2CCCCC2C(=O)O)c1C(N)=O (centres undefined) | 48% (inactive)
58 | C=CCNC(=O)CN(c1cccc(OC)c1)S(=O)(=O)c1ccccc1 | 0% (inactive)
59 | COc1ccccc1NC(=O)c1ccc(-c2ccc([N+](=O)[O-])cc2OC)o1 | 30% (inactive)
